# Source: PubChem BioAssay AID1159580 (chemical genetic matrix, 2015)
# Where “and” joins values, the source holds several entries; their conditions need not be identical. Equal entries are not always repeated. The campaign covered roughly 5,500 compounds. About 2,000 (36%) were called active. Another 18% or so got no clear call; they are omitted. The list shows a part of the results. A number with no mark means an inactive call. Cut-off read from the data, not from the text of the source: active = normalized growth mostly below about 0.91 (no sharp cut-off); inconclusive = no clear call, values can overlap the other calls; inactive = mostly above about 0.92.
# Assay: chemical genetic growth profiling, strain panel (AID 1159580);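 note: tested at 20 µM; growth read once vehicle control cultures reached saturation at 30 °C; 1 = growth at the plate median or of vehicle wells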
# Details: growth OD
# [1] = S. cerevisiae deletion strains, locus YAL013W, strain DEP1, stronger effect = lower value
# [2] = S. cerevisiae deletion strains, locus YBR229C, strain ROT2, stronger effect = lower value
# [3] = S. cerevisiae deletion strains, locus YDL101C, strain DUN1, stronger effect = lower value
# [4] = S. cerevisiae deletion strains, locus YDR150W, strain NUM1, stronger effect = lower value
# [5] = S. cerevisiae deletion strains, locus YEL061C, strain CIN8, stronger effect = lower value
# [6] = S. cerevisiae deletion strains, locus YGR078C, strain PAC10, stronger effect = lower value
# [7] = S. cerevisiae deletion strains, locus YHR030C, strain SLT2, stronger effect = lower value
# [8] = S. cerevisiae deletion strains, locus YHR087W, strain rtc3, stronger effect = lower value
# [9] = S. cerevisiae deletion strains, locus YJR043C, strain POL32, stronger effect = lower value
# [10] = S. cerevisiae deletion strains, locus YJR075W, strain HOC1, stronger effect = lower value
# [11] = S. cerevisiae deletion strains, locus YLR039C, strain RIC1, stronger effect = lower value
# [12] = S. cerevisiae deletion strains, locus YLR058C, strain SHM2 (second series), stronger effect = lower value
# [13] = S. cerevisiae deletion strains, locus YLR085C, strain ARP6, stronger effect = lower value
# [14] = S. cerevisiae deletion strains, locus YLR262C, strain YPT6, stronger effect = lower value
# [15] = S. cerevisiae deletion strains, locus YML094W, strain GIM5, stronger effect = lower value
# [16] = S. cerevisiae deletion strains, locus YMR219W, strain ESC1, stronger effect = lower value
# [17] = S. cerevisiae deletion strains, locus YMR263W, strain SAP30, stronger effect = lower value
# [18] = S. cerevisiae deletion strains, locus YNL153C, strain GIM3, stronger effect = lower value
# [19] = S. cerevisiae deletion strains, locus YNL298W, strain CLA4 (second series), stronger effect = lower value
# [20] = S. cerevisiae deletion strains, locus YNL322C, strain KRE1, stronger effect = lower value
# [21] = S. cerevisiae deletion strains, locus YNR030W, strain Alg12, stronger effect = lower value
# [22] = S. cerevisiae deletion strains, locus YOL006C, strain TOP1, stronger effect = lower value
# [23] = S. cerevisiae deletion strains, locus YPL055C, strain LGE1, stronger effect = lower value
# [24] = S. cerevisiae deletion strains, locus YPL241C, strain CIN2, stronger effect = lower value
# [25] = S. cerevisiae deletion strains, locus YPR135W, strain CTF4, stronger effect = lower value
structure (smiles),measurement,setting,value
CSC(=Nc1ccc(C(C)C)cc1)NC#N,normalized growth,[1],0.993
same,normalized growth,[2],0.978
same,normalized growth,[3],1.02
same,normalized growth,[4],0.916
same,normalized growth,[5],1
same,normalized growth,[6],0.98
same,normalized growth,[7],0.88
same,normalized growth,[8],0.97
same,normalized growth,"S. cerevisiae deletion strains, locus YJL187C, strain SWE1, stronger effect = lower value",0.981
same,normalized growth,[9],0.982
same,normalized growth,[10],0.936
same,normalized growth,[11],0.971
same,normalized growth,[12],0.955
same,normalized growth,[13],0.86
same,normalized growth,[14],0.943
same,normalized growth,[15],1.04
same,normalized growth,[16],0.97
same,normalized growth,[17],0.978
same,normalized growth,"S. cerevisiae deletion strains, locus YNL128W, strain TEP1, stronger effect = lower value",0.965
same,normalized growth,[18],1
same,normalized growth,[19],0.947
same,normalized growth,[20],0.986
same,normalized growth,[21],0.988
same,normalized growth,[22],0.839
same,normalized growth,[23],0.985
same,normalized growth,[24],0.908
same,normalized growth,[25],0.855
O=C(c1ccc(Cl)cc1)N1CCN(c2ccc(C(F)(F)F)cn2)CC1,normalized growth,[1],0.934
same,normalized growth,"S. cerevisiae deletion strains, locus YAR019C, strain CDC15, stronger effect = lower value",0.973
same,normalized growth,"S. cerevisiae deletion strains, locus YBL105C, strain PKC1, stronger effect = lower value",0.992
same,normalized growth,"S. cerevisiae deletion strains, locus YBR135W, strain CKS1, stronger effect = lower value",0.997
same,normalized growth,"S. cerevisiae deletion strains, locus YBR136W, strain MEC1, stronger effect = lower value",0.988
same,normalized growth,"S. cerevisiae deletion strains, locus YBR160W, strain CDC28, stronger effect = lower value",0.973
same,normalized growth,[2],0.824 (active)
same,normalized growth,"S. cerevisiae deletion strains, locus YDL017W, strain CDC7, stronger effect = lower value",0.995
same,normalized growth,"S. cerevisiae deletion strains, locus YDL028C, strain MPS1, stronger effect = lower value",0.968
same,normalized growth,[3],0.986 and 0.988
same,normalized growth,"S. cerevisiae deletion strains, locus YDL108W, strain KIN28, stronger effect = lower value",0.979
same,normalized growth,"S. cerevisiae deletion strains, locus YDL132W, strain cdc53, stronger effect = lower value",0.988
same,normalized growth,"S. cerevisiae deletion strains, locus YDL214C, strain PRR2, stronger effect = lower value",0.937
same,normalized growth,"S. cerevisiae deletion strains, locus YDR052C, strain DBF4, stronger effect = lower value",1
same,normalized growth,"S. cerevisiae deletion strains, locus YDR054C, strain cdc34, stronger effect = lower value",0.978
same,normalized growth,[4],0.843
same,normalized growth,"S. cerevisiae deletion strains, locus YDR226W, strain ADK1, stronger effect = lower value",0.979
same,normalized growth,"S. cerevisiae deletion strains, locus YDR477W, strain SNF1, stronger effect = lower value",0.936
same,normalized growth,[5],0.8 (active)
same,normalized growth,"S. cerevisiae deletion strains, locus YER123W, strain YCK3, stronger effect = lower value",0.913
same,normalized growth,"S. cerevisiae deletion strains, locus YER133W, strain GLC7, stronger effect = lower value",0.955
same,normalized growth,"S. cerevisiae deletion strains, locus YFL009W, strain cdc4, stronger effect = lower value",0.967
same,normalized growth,"S. cerevisiae deletion strains, locus YFL029C, strain CAK1, stronger effect = lower value",0.981
same,normalized growth,"S. cerevisiae deletion strains, locus YFR003C, strain YPI1, stronger effect = lower value",0.993
same,normalized growth,"S. cerevisiae deletion strains, locus YFR019W, strain FAB1, stronger effect = lower value",0.968
same,normalized growth,"S. cerevisiae deletion strains, locus YFR028C, strain CDC14, stronger effect = lower value",0.978
same,normalized growth,"S. cerevisiae deletion strains, locus YGR040W, strain KSS1, stronger effect = lower value",0.954
same,normalized growth,"S. cerevisiae deletion strains, locus YGR052W, strain FMP48, stronger effect = lower value",0.978
same,normalized growth,[6],0.933
same,normalized growth,"S. cerevisiae deletion strains, locus YGR092W, strain DBF2, stronger effect = lower value",0.89
same,normalized growth,"S. cerevisiae deletion strains, locus YGR229C, strain SMI1, stronger effect = lower value",0.551 (active)
same,normalized growth,[7],0.0888 (active) and 0.729 (active)
same,normalized growth,"S. cerevisiae deletion strains, locus YHR079C, strain IRE1, stronger effect = lower value",0.88
same,normalized growth,"S. cerevisiae deletion strains, locus YHR082C, strain KSP1, stronger effect = lower value",0.96
same,normalized growth,[8],0.947
same,normalized growth,"S. cerevisiae deletion strains, locus YHR205W, strain SCH9, stronger effect = lower value",0.857
same,normalized growth,"S. cerevisiae deletion strains, locus YIL147C, strain SLN1, stronger effect = lower value",0.986
same,normalized growth,"S. cerevisiae deletion strains, locus YJL095W, strain BCK1, stronger effect = lower value",0.892
same,normalized growth,"S. cerevisiae deletion strains, locus YJL128C, strain PBS2, stronger effect = lower value",0.942
same,normalized growth,"S. cerevisiae deletion strains, locus YJL157C, strain FAR1, stronger effect = lower value",0.979
same,normalized growth,"S. cerevisiae deletion strains, locus YJR016C, strain ILV3, stronger effect = lower value",0.986
same,normalized growth,[9],0.993
same,normalized growth,"S. cerevisiae deletion strains, locus YJR066W, strain TOR1 (second series), stronger effect = lower value",0.974
same,normalized growth,"S. cerevisiae deletion strains, locus YJR066W, strain TOR1, stronger effect = lower value",0.891
same,normalized growth,[10],1.11 [resistant] (active)
same,normalized growth,"S. cerevisiae deletion strains, locus YKL048C, strain ELM1, stronger effect = lower value",0.963
same,normalized growth,"S. cerevisiae deletion strains, locus YKL067W, strain YNK1, stronger effect = lower value",0.925
same,normalized growth,"S. cerevisiae deletion strains, locus YKL101W, strain HSL1, stronger effect = lower value",0.911
same,normalized growth,"S. cerevisiae deletion strains, locus YKL193C, strain SDS22, stronger effect = lower value",0.988
same,normalized growth,"S. cerevisiae deletion strains, locus YKL203C, strain TOR2, stronger effect = lower value",1.02
same,normalized growth,[11],1.16
same,normalized growth,[12],0.974
same,normalized growth,[13],0.436 (active)
same,normalized growth,"S. cerevisiae deletion strains, locus YLR113W, strain HOG1, stronger effect = lower value",0.813 (active)
same,normalized growth,"S. cerevisiae deletion strains, locus YLR133W, strain CKI1, stronger effect = lower value",0.95
same,normalized growth,[14],1.1
same,normalized growth,"S. cerevisiae deletion strains, locus YLR403W, strain SFP1, stronger effect = lower value",0.957
same,normalized growth,"S. cerevisiae deletion strains, locus YML070W, strain DAK1, stronger effect = lower value",0.921
same,normalized growth,[15],0.802 (active)
same,normalized growth,"S. cerevisiae deletion strains, locus YMR001C, strain CDC5, stronger effect = lower value",0.977
same,normalized growth,"S. cerevisiae deletion strains, locus YMR205C, strain PFK2 (second series), stronger effect = lower value",0.957
same,normalized growth,[16],0.958
same,normalized growth,[17],0.963
same,normalized growth,"S. cerevisiae deletion strains, locus YMR277W, strain FCP1, stronger effect = lower value",0.962
same,normalized growth,"S. cerevisiae deletion strains, locus YMR307W, strain GAS1, stronger effect = lower value",0.272 (active)
same,normalized growth,"S. cerevisiae deletion strains, locus YNL006W, strain LST8, stronger effect = lower value",0.983
same,normalized growth,"S. cerevisiae deletion strains, locus YNL020C, strain ARK1, stronger effect = lower value",0.956
same,normalized growth,[18],0.911 (active)
same,normalized growth,"S. cerevisiae deletion strains, locus YNL161W, strain CBK1, stronger effect = lower value",0.994
same,normalized growth,"S. cerevisiae deletion strains, locus YNL183C, strain NPR1, stronger effect = lower value",0.979
same,normalized growth,"S. cerevisiae deletion strains, locus YNL207W, strain RIO2, stronger effect = lower value",0.985
same,normalized growth,"S. cerevisiae deletion strains, locus YNL222W, strain SSU72, stronger effect = lower value",0.982
same,normalized growth,[19],0.563 (active)
same,normalized growth,"S. cerevisiae deletion strains, locus YNL307C, strain MCK1 (second series), stronger effect = lower value",0.931
same,normalized growth,[20],0.982
same,normalized growth,[21],0.861 (active)
same,normalized growth,[22],0.661 (active)
same,normalized growth,"S. cerevisiae deletion strains, locus YOL078W, strain AVO1, stronger effect = lower value",0.982
same,normalized growth,"S. cerevisiae deletion strains, locus YOL136C, strain PFK27, stronger effect = lower value",0.908
same,normalized growth,"S. cerevisiae deletion strains, locus YOR061W, strain CKA2, stronger effect = lower value",0.965
same,normalized growth,"S. cerevisiae deletion strains, locus YOR119C, strain RIO1, stronger effect = lower value",0.958
same,normalized growth,"S. cerevisiae deletion strains, locus YOR231W, strain MKK1, stronger effect = lower value",0.853
same,normalized growth,"S. cerevisiae deletion strains, locus YOR329C, strain SCD5, stronger effect = lower value",0.992
same,normalized growth,"S. cerevisiae deletion strains, locus YPL031C, strain PHO85, stronger effect = lower value",0.941
same,normalized growth,[23],0.919
same,normalized growth,"S. cerevisiae deletion strains, locus YPL153C, strain RAD53, stronger effect = lower value",0.93
same,normalized growth,"S. cerevisiae deletion strains, locus YPL204W, strain HRR25, stronger effect = lower value",0.963
same,normalized growth,"S. cerevisiae deletion strains, locus YPL209C, strain IPL1, stronger effect = lower value",0.991
same,normalized growth,[24],1.01
same,normalized growth,"S. cerevisiae deletion strains, locus YPL256C, strain CLN2, stronger effect = lower value",0.8 (active)
same,normalized growth,"S. cerevisiae deletion strains, locus YPR025C, strain CCL1, stronger effect = lower value",0.987
same,normalized growth,"S. cerevisiae deletion strains, locus YPR106W, strain ISR1, stronger effect = lower value",0.975
same,normalized growth,"S. cerevisiae deletion strains, locus YPR111W, strain DBF20, stronger effect = lower value",0.955
same,normalized growth,[25],0.671
same,normalized growth,"S. cerevisiae deletion strains, strain NNK1, stronger effect = lower value",0.977
same,normalized growth,"S. cerevisiae deletion strains, strain TSCII, stronger effect = lower value",0.972
same,normalized growth,"S. cerevisiae strains, strain wild type, stronger effect = lower value",0.862 (active)
